# TMEM16A inh = mouse TMEM16A channel inhibition, primary screen | Q8BHY3 | HEK293 TMEM16A/YFP iodide influx fluorescence, ionomycin | normalized B-score (activity score, 25-100; higher = stronger inhibition) at 10 µM | 1.2% of 310,000 active;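 active = ratio plate-corrected score three or more library SD toward inhibition, starting fluorescence score within five deviations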;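 also: score derived from kinetic fluorescence span divided by baseline fluorescence per well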
# GPR7 antag = human neuropeptides B/W receptor 1 antagonism; inhibition, % at 4.4 µM; 1.1% of 290,000 active; GPR7-expressing cells, fluorescence antagonist assay; P48145; in the data active = inhibition above about 16%, passing the limit was not always enough;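 also: cells stimulated with the agonist NPW; 0% = agonist with vehicle and 100% = vehicle without agonist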
# Target sequence (P48145 whole entry, looked up): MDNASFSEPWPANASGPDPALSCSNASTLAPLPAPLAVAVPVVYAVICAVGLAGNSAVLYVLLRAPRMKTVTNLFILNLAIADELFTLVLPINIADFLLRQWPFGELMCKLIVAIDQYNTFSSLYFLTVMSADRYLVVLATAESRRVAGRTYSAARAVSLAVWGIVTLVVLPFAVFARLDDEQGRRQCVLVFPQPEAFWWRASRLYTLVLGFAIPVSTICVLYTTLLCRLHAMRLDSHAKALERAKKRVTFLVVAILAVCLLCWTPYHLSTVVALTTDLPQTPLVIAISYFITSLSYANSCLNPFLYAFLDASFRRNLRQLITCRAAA
# ANO1 activ = mouse TMEM16A channel activation, primary screen; Q8BHY3; HEK293 TMEM16A/YFP-H148Q/I152L, iodide quench fluorescence; active compounds read low; B-score at 10 µM; 0.3% of 340,000 active; AID 623877;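 active = fluorescence-ratio B-score plate-corrected deviation score at least 3 library SD below zero, with starting fluorescence score within 5 deviations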;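 also: channel opened by trigger with iodide after compound preincubation; score built on the fluorescence ratio of max minus min over baseline; more negative score means more quench and so TMEM16A activation or potentiation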
# Kir21 inh = blocks the mouse Kir2.1 inward-rectifier potassium channel; P35561; HEK293-Kir2.1, FluxOR thallium flux fluorescence; active compounds read low; B-score at 10 µM; 0.85% of 310,000 active; AID 1672;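 active = fluorescence ratio B-score at or below minus 3 SD of library scores, with starting-brightness B-score within 2 SD, cut at about -4.2 in these data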;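 also: channel flux triggered by added potassium and thallium sulfate stimulus; B-score of peak minus minimum fluorescence over baseline after thallium stimulus; more negative B-score means stronger Kir2.1 block with less thallium influx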
# CHT PAM = allosteric activators of human choline transporter CHT; Q9GZV3; CHT-expressing cells, membrane potential dye, choline EC20; active compounds read high; LV-AA mutant CHT in HEK293 cells; B-score at 10 µM; 0.49% of 310,000 active;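 active = initial fluorescence not abnormally high and integrated response B-score, plate-corrected, over 3 SD above library mean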
# CHT block = inhibits the human high affinity choline transporter; CHT-expressing cells, membrane potential dye, choline response; active compounds read low; B-score at 10 µM; 0.86% of 310,000 active; AID 488975;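 active = B-score over 3 SD under the library average, and starting fluorescence ratio not unusually high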;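 also: choline stimulus applied at its EC90 after an EC20 pre-addition; B-score computed on integrated fluorescence ratio after choline addition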
# An asterisk follows results filed as active; i = inactive; . = not tested or not shown. Compounds with a hit are over-represented: about 3.7% of the library has one in this group of screens.
SMILES,TMEM16A inh,GPR7 antag,ANO1 activ,Kir21 inh,CHT PAM,CHT block
Cc1ccc(C(=O)c2c3ccc(C(F)(F)F)cc3[n+]([O-])n2CCCC(N)=O)cc1,i,.,i,0.43,i,i
COc1ccc(CCNC(=O)C(=O)NCC2CCCN2S(=O)(=O)c2ccccc2)cc1OC (stereo not drawn),25*,.,i,1.4,i,i
Cc1nc(N)nc(N)c1CCCc1ccc(Cl)c(Cl)c1,i,.,i,-7.8*,i,i
COc1ccc(S(=O)(=O)NNC(=O)Nc2ccc(F)cc2)cc1,i,.,i,-0.29,i,i
Nn1cc(-c2ccccc2)nc1SCC(=O)NCC1CCCO1 (stereo not drawn),i,1,-20*,0.48,i,i
O=C(CN1c2cccc3cccc(c23)S1(=O)=O)Nc1c(F)c(F)c(F)c(F)c1F,.,.,i,.,.,.
COc1cccc(N2CC(C(=O)Nc3nnc(SCC(=O)NCc4ccco4)s3)CC2=O)c1 (stereo not drawn),i,-20,i,1.4,i,i
Cc1cc(-n2c(C)cc(C(=O)CSc3nc4ccccc4c(=O)n3Cc3ccco3)c2C)no1,i,7,-9.1*,2.2,i,i
C=CCn1c(C(C)NC(=O)CCC)nc2ccccc21 (stereo not drawn),i,20*,i,-0.29,i,i
CCC(C)NC(=S)Nc1ccc2nc(N3CCOCC3)cc(C)c2c1 (stereo not drawn),i,12,i,-2.2,i,i
Cc1c(C)n(C)c2ccc(C(=O)NCCCN3CCN(c4ccc(F)cc4)CC3)cc12,i,4,i,-4.2*,i,i
Cc1cc(C)cc(NC(=S)Nc2ccc(Cl)c(Cl)c2)c1,100*,-15,-9.6*,-2,i,i
Oc1ccc(O)c(Cc2nc3ccccc3s2)c1,i,33*,i,1.2,i,i
C[C@]12CCC3c4ccc(OCC(=O)O)cc4CCC3C1CCC2=O (stereo partly drawn),i,22*,i,-0.57,i,i
O=[N+]([O-])c1cccc(CSc2nnc(Cc3ccccc3)n2-c2ccc(F)cc2)c1,i,18,i,-5.8*,i,i
N=C1C(=O)OCC1c1ccccc1NC(=O)CN1CCOCC1 (stereo not drawn),i,4,i,0.14,i,i
O=C(c1cc(N2C(=O)C3C4CCC(C4)C3C2=O)ccc1Cl)N1CCN(c2ccc(F)cc2)CC1 (stereo not drawn),i,3,i,0.47,i,i
Cc1nc2c(nc1C)C(=O)c1ccccc1C2=O,.,.,i,.,.,.
O=C1NC(SCCCF)=N/C1=C/c1ccc(-n2cncn2)cc1,i,-12,i,-0.91,i,i
Clc1ccc(N=c2ssnc2Cl)cc1,100*,-13,i,-2.1,i,i
CCC1CCCCN1CCCNC(=O)Cn1c(=O)c2cccn2c2cccnc21 (stereo not drawn),i,-11,i,0,i,i
COc1ccc(S(=O)(=O)Nc2cccc3c2O[C@H](CN(C)C(=O)Nc2ccc(C(F)(F)F)cc2)[C@@H](C)CN([C@H](C)CO)C3=O)cc1,.,.,i,.,.,.
COc1cccc(OC)c1C(=O)Nc1ccc(S(=O)(=O)Nc2cc(C)nc(C)n2)cc1,i,8,i,1.3,i,-5.3*
COc1ccc(-n2c(-c3ccc(Br)cc3)c[n+]3c2CCC3)cc1,i,21,i,-0.7,i,i
CC(NC(=O)/C(C#N)=C/c1ccc(Cl)c([N+](=O)[O-])c1)c1ccccc1 (stereo not drawn),i,-10,.,-5.5*,i,i
SMILES,TMEM16A inh,GPR7 antag,ANO1 activ,Kir21 inh,CHT PAM,CHT block
C=CCc1cc(Cl)ccc1OCCCNCCO,i,13,i,-5.4*,i,i
Cc1ccc(OCCCCNC2CCCC(C)C2C)c(C)c1 (stereo not drawn),i,9,i,-7.4*,i,i
Cc1ccc2[nH]c3c(N4CCN(Cc5ccc6c(c5)OCO6)CC4)ncnc3c2c1,.,-7,.,.,.,.
CC(=O)c1cccc(NC(=O)N2C3CCCC2CC(NC(=O)C2CC2)C3)c1 (stereo not drawn),i,-2,i,0.27,i,i
O=C(c1ccc(-c2ccccc2)cc1)C1CCCN(Cc2ccncc2)C1 (stereo not drawn),100*,-1,i,0.02,i,i
COCCCNC(=S)N(Cc1ccccc1)Cc1nc2ccccc2c(=O)[nH]1,25*,3,i,-0.48,i,i
Cc1cccc(C)c1NC(=S)N1CCCN(C)CC1,i,-12,-5.7*,-1.4,i,i
CC(CCc1ccccc1)NC(=O)CCc1cn(C)c2ccccc12 (stereo not drawn),i,2,i,-5.6*,i,i
Cc1cc(C)n2nc(-c3ccc(Cl)cc3)cc2n1,i,14,i,-0.15,i,i
COc1ccc(OCCCC(=O)N2CCCc3ccccc32)cc1,i,-1,-6.4*,-2.9,i,i
CCOC(=O)Cc1ccc(NC(=O)c2ccccc2Br)cc1,i,4,i,0.07,i,i
Cn1c(=O)c(C(=O)COC(=O)c2cc(-c3ccco3)nc3ccccc23)c(N)n(CC2CC2)c1=O,i,-4,.,1,i,-5.5*
CCOc1ccc(OCC(=O)OCc2cc(=O)n3cc(Br)ccc3n2)cc1,.,.,-10*,.,.,.
C=CCn1c(SCc2csc(-c3ccc(C)cc3)n2)nnc1-c1ccccc1OC,i,10,i,-7.7*,i,i
COc1ccc(Nc2nc(N3CCCCC3)nc3ccccc23)c(OC)c1,i,15,i,-7*,i,i
CC1=NNC(=O)C1C(c1ccccc1)C1C(=O)NN=C1C (stereo not drawn),i,-17,.,1.5,i,i
COCCNC(=S)Nc1cc(OC)c(OC)cc1C#N,.,5,i,0.32,.,.
COc1cc(OC)cc(C(=O)NC(=S)Nc2ccc(NC(=O)c3ccco3)cc2)c1,i,-6,i,0.99,i,i
Cc1cc(C)c(C)c(S(=O)(=O)NCc2cccnc2)c1C,i,-6,i,-4.7*,i,i
NNC(=O)c1ccc(COc2ccc3ccccc3c2)o1,i,-2,i,0.5,i,i
O=S(=O)(NCc1csc(-c2cccnc2)n1)c1ccc(Br)cc1,i,8,i,-7.7*,i,i
S=C1NC2(CCCCC2)NN1c1ccccc1,i,-17,-5*,0.88,i,i
